For this experiment, the target named is T1, NL_v2_PPR11 (Artificial Sequence).
T1 chain: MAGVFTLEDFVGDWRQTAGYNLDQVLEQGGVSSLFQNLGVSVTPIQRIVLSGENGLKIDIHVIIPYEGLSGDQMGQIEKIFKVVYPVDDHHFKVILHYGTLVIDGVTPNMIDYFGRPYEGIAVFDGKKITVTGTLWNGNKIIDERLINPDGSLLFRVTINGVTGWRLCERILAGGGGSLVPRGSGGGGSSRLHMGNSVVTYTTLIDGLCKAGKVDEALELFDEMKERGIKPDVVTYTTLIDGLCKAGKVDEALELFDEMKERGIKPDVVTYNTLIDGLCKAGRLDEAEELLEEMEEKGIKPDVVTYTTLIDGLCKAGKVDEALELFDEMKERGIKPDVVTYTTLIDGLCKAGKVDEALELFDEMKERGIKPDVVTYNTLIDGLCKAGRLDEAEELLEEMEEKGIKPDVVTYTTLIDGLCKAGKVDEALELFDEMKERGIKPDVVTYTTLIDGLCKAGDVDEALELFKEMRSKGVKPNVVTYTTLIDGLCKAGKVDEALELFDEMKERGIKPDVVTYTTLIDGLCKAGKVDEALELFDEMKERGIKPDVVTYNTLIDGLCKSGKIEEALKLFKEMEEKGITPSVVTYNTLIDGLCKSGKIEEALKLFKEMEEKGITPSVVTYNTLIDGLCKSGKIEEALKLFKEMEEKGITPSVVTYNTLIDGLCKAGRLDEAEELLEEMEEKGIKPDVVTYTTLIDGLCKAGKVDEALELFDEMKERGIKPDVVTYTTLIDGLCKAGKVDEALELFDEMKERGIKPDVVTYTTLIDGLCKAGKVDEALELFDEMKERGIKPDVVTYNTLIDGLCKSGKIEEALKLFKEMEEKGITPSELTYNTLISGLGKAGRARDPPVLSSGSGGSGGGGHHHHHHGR
In words: RPB-ELISA. The conditions noted are these: tags: N-terminal luciferase, C-terminal 6xHis; label: 5'-biotin; ssRNA. On the procedure: RNA probes consisting of a designed 30-base sequence containing 18 bases of the target sequence and modified by biotinylation at the 5′ end (RNA_1, RNA_2, RNA_3, RNA_4, and RNA_5, SEQ ID NOS: 61 to 65) were synthesized (Grainer). To a streptavidin-coated plate (Thermo fisher), the 5′-end biotinylated RNA probes were added, reaction was allowed at room temperature for 30 minutes, and the plate was washed with a lysis buffer (20 mM Tris-HCl, pH 7.6, 150 mM NaCl, 5 mM MgCl₂, 0.5% NP-40, 1 mM DTT, 0.1% BSA). For background measurement, wells to which RNA was not added, but 100 μL of the lysis buffer, 1 μL of 100 mM DTT, and 1 μL of 40 unit/4 RNase inhibitor (Takara, 2313A) were added were also prepared. Then, 200 μL of a blocking buffer (20 mM Tris-HCl, pH 7.6, 150 mM NaCl, 5 mM MgCl₂, 0.5% NP-40, 1 mM DTT, 1% BSA) was added, and the plate surface was blocked at room temperature for 30 minutes. Then, 100 μL of E. coli lysate containing luciferase-fused PPR protein having a luminescence level of 1.5×10⁸ LU/μL was added to each well, and the binding reaction was allowed at room temperature for 30 minutes. The well was washed 5 times with 200 μL of a washing buffer (20 mM Tris-HCl, pH 7.6, 150 mM NaCl, 5 mM MgCl₂, 0.5% NP-40, 1 mM DTT). […] The background (luminescence signal value obtained with adding the PPR protein and without adding RNA) was subtracted from the luminescences of the samples to which a solution containing each RNA and PPR protein was added, and the obtained values were used as the binding powers between the PPR protein and RNA.
By using the v2 motif, PPR proteins for 23 kinds of target sequences (T_1 to T_3, and T_5 to T_24, SEQ ID NOS: […]) were prepared (NL_v2_PPR1 to 3, and NL_v2_PPR5 to 24, SEQ ID NOS: 56 to 58 and 70 to 88), and RPB-ELISA was used to analyze bindings of all the combinations. The experimental method was the same as that used in Example 3.
For the sequence GGUUAGAGAUACAGUGUG, the binding signal came to 20.4 log2 luminescence.
